# Measurements taken from paper PMC11024108.
# Molecular target: T1, Monocarboxylate transporter 1 (UniProt P53985)
# T1 sequence: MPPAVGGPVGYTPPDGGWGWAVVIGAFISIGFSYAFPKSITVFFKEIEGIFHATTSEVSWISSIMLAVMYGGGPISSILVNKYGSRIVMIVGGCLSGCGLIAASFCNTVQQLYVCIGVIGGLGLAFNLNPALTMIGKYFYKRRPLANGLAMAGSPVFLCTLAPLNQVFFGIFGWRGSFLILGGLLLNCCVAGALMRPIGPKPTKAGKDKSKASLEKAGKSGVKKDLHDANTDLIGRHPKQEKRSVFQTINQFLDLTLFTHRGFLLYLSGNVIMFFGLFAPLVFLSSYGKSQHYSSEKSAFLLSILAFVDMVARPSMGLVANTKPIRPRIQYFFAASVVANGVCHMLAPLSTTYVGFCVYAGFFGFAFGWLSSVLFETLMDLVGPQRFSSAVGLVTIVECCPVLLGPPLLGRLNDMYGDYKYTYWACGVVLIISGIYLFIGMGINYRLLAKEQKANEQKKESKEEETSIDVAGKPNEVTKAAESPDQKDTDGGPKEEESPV
# Experiment: cross-link between two proteins; cross-linking mass spectrometry
substance,measurement,value
"Sodium/potassium-transporting ATPase subunit alpha-1, P05023",listed as a hit,yes
